Experimental data from PubChem BioAssay AID1347420 (Sanford-Burnham Center for Chemical Genomics, 2020).
Screen size: about 1,300 compounds; about 980 (75%) were called active. Another 4% or so got no clear call; they are omitted. The list shows a part of the results. Residues, ends and D or L forms follow the SMILES beside them. *: point of attachment. Cbz = O=C(OCc1ccccc1)*

Target: Sulfhydryl oxidase 1 (Homo sapiens) (UniProt O00391)
Test: inhibition of human sulfhydryl oxidase QSOX1 – biochemical, HyperBlu H2O2 luminescence, HTS, primary screen (AID 1347420); also: values above 100% were filed as inconclusive
Settings: recombinant QSOX1, HyperBlu H2O2 luminescence; at 12.5 µM; active compounds read high; active = any value above zero

Sequence of Sulfhydryl oxidase 1 (Homo sapiens) (O00391 whole entry, looked up): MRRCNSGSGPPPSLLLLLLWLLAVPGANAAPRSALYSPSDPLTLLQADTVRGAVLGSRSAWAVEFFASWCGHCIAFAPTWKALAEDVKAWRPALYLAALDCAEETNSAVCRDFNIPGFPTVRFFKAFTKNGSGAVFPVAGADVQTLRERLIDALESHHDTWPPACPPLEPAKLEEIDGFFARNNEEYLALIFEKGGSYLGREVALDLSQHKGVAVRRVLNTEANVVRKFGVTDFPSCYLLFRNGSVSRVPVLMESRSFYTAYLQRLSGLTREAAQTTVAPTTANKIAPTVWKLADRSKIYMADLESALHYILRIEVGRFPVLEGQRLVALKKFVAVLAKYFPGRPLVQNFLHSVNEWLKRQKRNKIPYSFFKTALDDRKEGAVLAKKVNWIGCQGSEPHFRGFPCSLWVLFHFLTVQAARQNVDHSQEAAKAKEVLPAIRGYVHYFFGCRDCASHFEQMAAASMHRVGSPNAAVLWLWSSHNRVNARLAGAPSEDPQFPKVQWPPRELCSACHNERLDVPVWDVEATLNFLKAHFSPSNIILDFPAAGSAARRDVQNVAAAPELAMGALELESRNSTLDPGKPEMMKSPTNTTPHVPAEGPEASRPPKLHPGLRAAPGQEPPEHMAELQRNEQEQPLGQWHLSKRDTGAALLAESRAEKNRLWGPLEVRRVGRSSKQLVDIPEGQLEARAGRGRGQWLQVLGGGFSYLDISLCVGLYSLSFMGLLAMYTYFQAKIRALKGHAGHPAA

inhibition, active:
CC(C)COC(=O)OCN1C(=O)CN(CCN2CC(=O)N(COC(=O)OCC(C)C)C(=O)C2)CC1=O 12.5%
C=C1C[C@@]23CC[C@H]4[C@@](C)(CCC[C@@]4(C)C(=O)O)[C@@H]2CC[C@]1(O)C3 9%
NCCCCCCCCCCN 12.8%
CC(C)(C=O)Cc1cc(C(C)(C)C)c(O)c(C(C)(C)C)c1 2.8%
NC(Cc1ccc(Cl)cc1)C(=O)O (stereo not drawn) 6.1%
CC(C)NCC(O)COc1ccc(CCOCC2CC2)cc1 (stereo not drawn) 11.4%
CN1C2CCC1CC(OC(=O)C(CO)c1ccccc1)C2 (stereo not drawn) 0.4%
OC[C@H]1NC[C@@H](O)[C@@H]1O 10.5%
Nc1nc2c(ncn2COCCO)c(=O)[nH]1 19.3%
CC(N)=NCCCC[C@@H](N)C(=O)O 5%
CCN(CC)CCOC(=O)c1cc(Cl)c(N)cc1OC 7.6%
CC(C)(C)NCC(O)c1ccc(O)c(CO)c1 (stereo not drawn) 17.3%
O=c1cc(-c2ccc(O)cc2)oc2cc(O)cc(O)c12 88.8%
NC(N)=NCCCCN=C(N)N 7%
c1cc(CN2CCCCC2)cc(OCCCNc2nc3ccccc3s2)c1 7.9%
CCNC(=O)N1CCN(CCCC(c2ccc(F)cc2)c2ccc(F)cc2)CC1 8.8%
NC1CCN(c2cccc(Cl)n2)CC1 4.2%
c1ccc2c(c1)CCC[C@H]2Nc1nc2ccccc2[nH]1 61.9%
Cc1ccc(C(=O)Nc2ccc(S(=O)(=O)[O-])c3c2C(S(=O)(=O)[O-])=[C+]C(S(=O)(=O)O)=[C+]3)cc1NC(=O)c1cccc(NC(=O)Nc2cccc(C(=O)Nc3cc(C(=O)Nc4ccc(S(=O)(=O)[O-])c5c4C(S(=O)(=O)[O-])=[C+]C(S(=O)(=O)O)=[C+]5)ccc3C)c2)c1 17.8%
CC1=C(C(=O)O)N2C(=O)[C@@H](NC(=O)C(N)c3ccccc3)[C@H]2SC1 (stereo partly drawn) 37.1%
N=c1nc(N2CCCCC2)cc(N)n1O 1.6%
CNc1ncnc2c1ncn2[C@H]1C[C@H](OP(=O)(O)O)[C@@H](COP(=O)(O)O)O1 13.4%
CC(C)(C)c1onc(OCP(=O)(O)O)c1CC(N)C(=O)O (stereo not drawn) 24.4%
CCC(C)N(C)C(=O)c1cc2ccccc2c(-c2ccccc2Cl)n1 (stereo not drawn) 14%
Cc1nc2sccn2c(=O)c1CCN1CCC(=C(c2ccccc2)c2ccc(F)cc2)CC1 2.9%
CC(N)(Cc1ccc(O)c(O)c1)C(=O)O (stereo not drawn) 31.2%
O=c1[nH]c(=O)n([C@H]2C[C@H](O)[C@@H](CO)O2)cc1/C=C/Br 11.6%
CCN(CC)CC(=O)Nc1c(C)cccc1C 6.5%
Brc1c(Br)c(Br)c2n[nH]nc2c1Br 29.4%
Brc1c(NC2=NCCN2)ccc2nccnc12 21.8%
c1ccc([C@H]2CN3CCSC3=N2)cc1 10.2%
CN1CCCC1CCOC(C)(c1ccccc1)c1ccc(Cl)cc1 (stereo not drawn) 7.6%
O=C1Nc2ccc(I)cc2/C1=C/c1cc(Br)c(O)c(Br)c1 97.8%
O=C(c1cc(O)c(O)c([N+](=O)[O-])c1)c1ccccc1F 83.5%
CN(C)c1nc(N(C)C)nc(N(C)C)n1 31.3%
CCC1(C)CC(=O)NC1=O (stereo not drawn) 13.4%
Nc1ncnc2c1ncn2[C@@H]1O[C@H](COP(=O)(O)OP(=O)(O)OP(=O)(O)OP(=O)(O)OC[C@@H]2O[C@H](n3cnc4c(N)ncnc43)C(O)[C@@H]2O)[C@H](O)C1O (stereo partly drawn) 11.6%
O=c1cc(N2CCOCC2)oc2c(-c3ccccc3)cccc12 4.6%
C[C@@H](NCCc1ccc(O)cc1)[C@@H](O)c1ccc(O)cc1 14.4%
NC1(C(=O)O)CCCCC1 12.2%
NCCS(=O)O 4.2%
O=C(NCCN1CCOCC1)c1ccc(Cl)cc1 5.4%
NC(=O)N1c2ccccc2C=Cc2ccccc21 12.3%
NCCCNCCCCNCCCN 19.3%
NCCNS(=O)(=O)c1cccc2c(Cl)cccc12 0.7%
O=c1[nH]c2ccccc2c2ccccc12 10.9%
CCCCN1CCC(n2c(=O)[nH]c3ccccc32)CC1 16.3%
CN(C)CCCN1c2ccccc2Sc2ccc(C(F)(F)F)cc21 83.7%
NC[C@@H]1O[C@H](C23CC4CC(CC(C4)C2)C3)Cc2c1ccc(O)c2O 54%
CC#C[C@]1(O)CC[C@H]2[C@@H]3CCC4=CC(=O)CCC4=C3[C@@H](c3ccc(N(C)C)cc3)C[C@@]21C 89.8%
C/C(=C\c1ccc(C(=O)O)cc1)c1ccc2c(c1)C(C)(C)CCC2(C)C 5.8%
COc1cccc(OC)c1OCCNCC1COc2ccccc2O1 (stereo not drawn) 23.5%
NCCCCN=C(N)N 15.4%
CC(=O)NCCc1c[nH]c2ccc(O)cc12 92.2%
CC(C)NC[C@H](O)c1ccc(O)c(O)c1 38.5%
CSc1nc(N)c2ncn([C@@H]3O[C+](COP(=O)([O-])OP(=O)(O)O)[C@H](O)C3O)c2n1 (stereo partly drawn) 26.4%
CC(C)c1ccc2c(c1)c(SC(C)(C)C)c(CC(C)(C)C(=O)O)n2Cc1ccc(Cl)cc1 0.2%
NCC(O)c1ccc(O)c(O)c1 (stereo not drawn) 43.6%
NC1CONC1=O (stereo not drawn) 2.4%
c1ccc(C(NCc2cccnc2)(c2ccccc2)c2ccccc2)cc1 2.5%
CNCCC=C1c2ccccc2CCc2ccccc21 0.1%
NCCSSCCN 47.5%
O=C(O)CNC(=O)C(CS)Cc1ccccc1 (stereo not drawn) 3.5%
NC(=O)OCC(COC(N)=O)c1ccccc1 6.4%
N#CC(C#N)=C(N)/C(C#N)=C/c1ccc(O)cc1 85.4%
NC(=O)c1ncn([C@@H]2O[C@H](CO)[C@@H](O)[C@H]2O)c1O 9.1%
CCCCCCCCCCC(C)(C)C(=O)Nc1c(OC)cc(OC)cc1OC 15.9%
CNCC[C@H](Oc1ccc(C(F)(F)F)cc1)c1ccccc1 0.1%
CC1C(=O)N(C)C(=O)c2nc[nH]c21 (stereo not drawn) 2.6%
CNC[C@H](O)c1cccc(O)c1 17%
CCCCCCCCCCCCCCC[C@H](O)[C@H](N)CO 18.5%
O=C1NC(c2cccc([N+](=O)[O-])c2)=CCN1c1ccccc1O 24.8%
NC(=O)c1ncn([C@@H]2O[C@H](CO)[C@@H](O)[C@H]2O)n1 6.1%
NS(=O)(=O)c1cc2c(cc1Cl)NC(C1CC3C=CC1C3)NS2(=O)=O (stereo not drawn) 44.4%
CN(C)CCCN1c2ccccc2CCc2ccccc21 31.8%
CN=C(NC#N)NCCSCc1nc[nH]c1C 13.2%
CCn1cc(C(=O)O)c(=O)c2ccc(C)nc21 10.1%
O=C(Nc1ccc([N+](=O)[O-])cc1Cl)c1cc(Cl)ccc1O 11.3%
CN[C@H](CC(=O)O)C(=O)O 15.9%
Fc1ccc(C(OCCCc2cnc[nH]2)c2ccc(F)cc2)cc1 10.8%
NC(N)=NC(=O)c1nc(Cl)c(N)nc1N 20.2%
NC1(C(=O)O)CCc2cc(C(=O)O)ccc21 (stereo not drawn) 11.9%
NS(=O)(=O)c1cc2c(cc1Cl)NCNS2(=O)=O 9.5%
CNCCNS(=O)(=O)c1cccc2cnccc12 3.8%
N[C@H](CO)C(=O)O 6.6%
OC[C@H]1O[C@@H](n2cnc3c(NC4CCCCC4)ncnc32)[C@H](O)[C@@H]1O 19.1%

inhibition, inactive:
CC(C)[C@H](NC(=O)OCc1ccccc1)C(=O)N[C@H](C=O)Cc1ccccc1 (Cbz-Val-Phe-aldehyde) -15.7%
Clc1ccc2nsnc2c1NC1=NCCN1 -10.4%
CC(N=C(NC#N)Nc1ccncc1)C(C)(C)C (stereo not drawn) -10.9%
Cc1nn(-c2ccccc2)c(C)c1C=NN1CCN(Cc2ccccc2)CC1 -0.7%
CCCCNc1cc(C(=O)O)cc(S(N)(=O)=O)c1Oc1ccccc1 -9.6%
O=C1N=C(O)C(c2ccccc2)(c2ccccc2)N1 -13.4%
Clc1ccccc1C(c1ccccc1)(c1ccccc1)n1ccnc1 -1.8%
N=C(N)SCCN -3.9%
CC(C)NC[C@H](O)COc1cccc2ccccc12 -5.6%
O=C1c2ccccc2-c2n[nH]c3cccc1c23 -5.6%
Cc1ccc2nc(CN(CCN(Cc3nc4ccc(C)cc4[nH]3)Cc3nc4ccc(C)cc4[nH]3)Cc3nc4ccc(C)cc4[nH]3)[nH]c2c1 -0.7%
CN(C)CC[C@@H](c1ccc(Br)cc1)c1ccccn1 -5.9%
Cc1cccc(C)c1OCC(C)N (stereo not drawn) -6%
CCCCCC(O)c1cccc(OCc2ccc3ccccc3n2)c1 (stereo not drawn) -4.5%
COc1cc(/C=C(\C#N)C(=O)Nc2nnc(C(F)(F)F)s2)ccc1OCc1ccc(C(F)(F)F)cc1C(F)(F)F -0.4%
CN[C@H](CC(C)C)C(=O)N[C@H]1C(=O)N[C@@H](CC(N)=O)C(=O)N[C@H]2C(=O)N[C@H]3C(=O)N[C@H](C(=O)N[C@H](C(=O)O)c4cc(O)cc(O)c4-c4cc3ccc4O)[C@H](O)c3ccc(c(Cl)c3)Oc3cc2cc(c3O[C@@H]2O[C@H](CO)[C@@H](O)[C@H](O)[C@H]2O[C@H]2C[C@](C)(N)[C@H](O)[C@H](C)O2)Oc2ccc(cc2Cl)[C@H]1O -8.2%
CCOC(=O)C(C)(C)Oc1ccc(Cl)cc1 -1.7%
CC12CC3CC(C)(C1)CC(N)(C3)C2 -1.7%
CCn1ccnc1CC1COc2ccccc2O1 (stereo not drawn) -2.8%
CCn1nc(C(=O)O)c(=O)c2cc3c(cc21)OCO3 0%
C[C@H](CS)C(=O)N1CCC[C@H]1C(=O)O -8.3%
Cn1cc(C(=O)OCC2CCN(CCNS(C)(=O)=O)CC2)c2ccccc21 -1%
